“And” between values parts separate entries of the source, which are not always exact repeats. Identical values can stand only once. Compounds without any hit were thinned out: in the full panel of roughly 83,000, 20% have a hit.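 48-hour exposure, single concentration, 96-well plates; percent growth endpoint where 0 means no net growth. Active: below 10.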 The source made the active and inactive calls.

Some test systems named below: DU-145 prostate; K-562 leukemia; MALME-3M melanoma; MDA-MB-231 breast; RXF 393 renal; SF-268 CNS; SF-295 CNS; SF-539 CNS; UACC-257 melanoma; M14 melanoma.
Common to all, as to assay: NCI-60 one-dose screen, 48 h (100 = growth as untreated, 0 = no growth, -100 = all killed)
Holding throughout (settings): 10 µM unless noted

Turning to `O=C(O)c1cc(=O)[nH]c(=O)[nH]1`, the growth is 116% (inactive) and 104% (inactive) in the test on DU-145 prostate; 106% (inactive) and 115% (inactive) in the test with K-562 leukemia; 89.1% (inactive) and 116% (inactive) with MALME-3M melanoma; 97.2% (inactive) and 96.3% (inactive) in the test with MDA-MB-231 breast; 118% (inactive) in the test with RXF 393 renal; 112% (inactive) and 100% (inactive) in the test on SF-268 CNS. Besides, the growth in the test on SF-295 CNS was 101% (inactive) and 124% (inactive); in the test on SF-539 CNS, 104% (inactive) and 80.5% (inactive); with UACC-257 melanoma, 103% (inactive); with M14 melanoma it was 102% (inactive) and 111% (inactive).
Consider `Cc1nc2c(=O)[nH]c(=S)[nH]c2[nH]c1=O`, for which the growth with DU-145 prostate was 112% (inactive) and 119% (inactive); in the test on K-562 leukemia it was 102% (inactive); in the test with MALME-3M melanoma it was 108% (inactive); with MDA-MB-231 breast, 112% (inactive) and 102% (inactive); in the test with RXF 393 renal, 111% (inactive) and 125% (inactive); with SF-268 CNS, 109% (inactive) and 104% (inactive). Also, the growth is 111% (inactive) and 94.6% (inactive) in the test on SF-295 CNS; 104% (inactive) and 99.1% (inactive) in the test with SF-539 CNS; 110% (inactive) and 97.8% (inactive) with UACC-257 melanoma; 113% (inactive) and 110% (inactive) with M14 melanoma.
Take `O=[N+]([O-])c1ccc(NC2CCCCC2)nc1`: the growth was 96.7% (inactive) and 119% (inactive) with DU-145 prostate; 108% (inactive) and 104% (inactive) with K-562 leukemia; 118% (inactive) in the test on MALME-3M melanoma; 95.4% (inactive) and 114% (inactive) in the test on MDA-MB-231 breast; 126% (inactive) and 103% (inactive) in the test on RXF 393 renal; 110% (inactive) and 112% (inactive) with SF-268 CNS. The growth is 103% (inactive) and 102% (inactive) in the test on SF-295 CNS; 99.6% (inactive) and 110% (inactive) in the test on SF-539 CNS; 107% (inactive) and 106% (inactive) in the test with UACC-257 melanoma; 105% (inactive) and 109% (inactive) with M14 melanoma.
As for `CC1=CC(=O)c2cccc(NC3=NCCO3)c21`, the growth in the test with DU-145 prostate was 108% (inactive); in the test with K-562 leukemia, 82.4% (inactive); in the test with MALME-3M melanoma, 93.4% (inactive); in the test on MDA-MB-231 breast, 102% (inactive); in the test on RXF 393 renal it was 117% (inactive); in the test on SF-268 CNS, 100% (inactive). Moreover, the growth was 95.1% (inactive) in the test on SF-295 CNS, 95.7% (inactive) with SF-539 CNS, 94.2% (inactive) in the test with UACC-257 melanoma and 97.1% (inactive) with M14 melanoma.
In the case of `CCOC(=N)c1ccc(C(=N)OCC)cc1`, the growth in the test with DU-145 prostate is 103% (inactive); in the test on K-562 leukemia, 98.7% (inactive); in the test with MALME-3M melanoma, 106% (inactive); with MDA-MB-231 breast, 96.3% (inactive); with RXF 393 renal it was 112% (inactive); in the test with SF-268 CNS it was 98.4% (inactive). The growth is 91.6% (inactive) with SF-295 CNS, 98.1% (inactive) in the test with SF-539 CNS, 102% (inactive) in the test with UACC-257 melanoma and 104% (inactive) in the test on M14 melanoma.
For `CCCCNC(=O)c1ccccc1C`, the growth with DU-145 prostate was 104% (inactive); in the test with K-562 leukemia, 103% (inactive); in the test on MALME-3M melanoma it was 87.4% (inactive); in the test on MDA-MB-231 breast, 103% (inactive); in the test on RXF 393 renal, 94.8% (inactive); with SF-268 CNS, 101% (inactive). For the same compound, the growth in the test with SF-295 CNS is 94.6% (inactive); in the test with SF-539 CNS, 107% (inactive); with UACC-257 melanoma it was 100% (inactive); in the test with M14 melanoma, 90.4% (inactive).
On to `CC1CCC(=O)N1c1ccc(N)cc1` (stereo not drawn), for which the growth in the test on DU-145 prostate is 105% (inactive); with K-562 leukemia it was 99.9% (inactive); with MALME-3M melanoma, 105% (inactive); in the test on MDA-MB-231 breast, 101% (inactive); in the test with RXF 393 renal, 112% (inactive); in the test with SF-268 CNS it was 103% (inactive). In addition, the growth with SF-295 CNS was 102% (inactive); with SF-539 CNS it was 99.8% (inactive); with UACC-257 melanoma, 88.7% (inactive); in the test with M14 melanoma it was 104% (inactive).
In the case of `NC(=O)Cc1nc(O)cc(=O)[nH]1`, the growth is 115% (inactive) in the test on DU-145 prostate; 102% (inactive) in the test with K-562 leukemia; 103% (inactive) in the test on MALME-3M melanoma; 96.5% (inactive) with MDA-MB-231 breast; 107% (inactive) in the test with RXF 393 renal; 102% (inactive) in the test with SF-268 CNS. The growth in the test on SF-295 CNS was 96.5% (inactive); with SF-539 CNS, 101% (inactive); with UACC-257 melanoma, 86.4% (inactive); with M14 melanoma, 101% (inactive).
In the case of `COc1ccccc1OCC(O)CO` (stereo not drawn), the growth with DU-145 prostate was 115% (inactive) and 123% (inactive); in the test on K-562 leukemia, 118% (inactive) and 87.4% (inactive); with MALME-3M melanoma, 110% (inactive) and 105% (inactive); with MDA-MB-231 breast, 114% (inactive) and 111% (inactive); in the test with RXF 393 renal, 110% (inactive) and 111% (inactive); in the test with SF-268 CNS, 100% (inactive) and 114% (inactive). The growth in the test on SF-295 CNS is 3.64% (active) and 96.5% (inactive); with SF-539 CNS it was 92.3% (inactive) and 121% (inactive); in the test on UACC-257 melanoma, 102% (inactive) and 105% (inactive); in the test with M14 melanoma, 104% (inactive) and 106% (inactive).
For `NCCCCCC(=O)O`, the growth with DU-145 prostate is 124% (inactive) [middle of 4 runs]; with K-562 leukemia, 112% (inactive) [middle of 4 runs]; in the test on MDA-MB-231 breast it was 112% (inactive) and 105% (inactive) and 109% (inactive); in the test on RXF 393 renal, 110% (inactive) and 113% (inactive) and 127% (inactive); with SF-295 CNS, 104% (inactive) [middle of 4 runs]; in the test on SF-539 CNS it was 101% (inactive) [middle of 4 runs]. Further, the growth with UACC-257 melanoma is 102% (inactive) and 96.4% (inactive) and 105% (inactive); with M14 melanoma, 106% (inactive) [middle of 4 runs].
Consider `C/C(=C\c1ccccc1)C(O)C(=O)c1nc2ccc([N+](=O)[O-])cc2[nH]c1=O` (stereo not drawn), for which the growth was 105% (inactive) in the test on DU-145 prostate; 85.8% (inactive) in the test on K-562 leukemia; 109% (inactive) in the test with MALME-3M melanoma; 90.8% (inactive) with MDA-MB-231 breast; 109% (inactive) in the test with RXF 393 renal; 98.1% (inactive) with SF-268 CNS. Also, the growth in the test on SF-295 CNS is 93.3% (inactive); in the test on SF-539 CNS, 102% (inactive); in the test with UACC-257 melanoma it was 81.2% (inactive); in the test with M14 melanoma, 92.3% (inactive).
